# According to PMC5540273 (PLoS ONE, 2017):
# Where two headings read alike, the source gives them in different places.
# Experiments:
# FLT3-autoinhibited = conditions: concentration: 1 μM, replicates: in singlicate; n = 1
# FLT3 = conditions: concentration: 1 μM, replicates: in singlicate; n = 1
# FLT4 = conditions: concentration: 1 μM, replicates: in singlicate; n = 1
# FRK = conditions: concentration: 1 μM, replicates: in singlicate; n = 1
# FYN = conditions: concentration: 1 μM, replicates: in singlicate; n = 1
# GAK = conditions: concentration: 1 μM, replicates: in singlicate; n = 1
# GCN2(Kin.Dom.2,S808G) = test system: T1, GCN2(Kin.Dom.2,S808G); conditions: concentration: 1 μM, replicates: in singlicate; n = 1
# T1 construct: gene EIF2AK4
# GRK1 = conditions: concentration: 1 μM, replicates: in singlicate; n = 1
# GRK2 = test system: T2, GRK2; conditions: concentration: 1 μM, replicates: in singlicate; n = 1
# T2 construct: gene ADRBK1
# GRK3 = test system: T3, GRK3; conditions: concentration: 1 μM, replicates: in singlicate; n = 1
# T3 construct: gene ADRBK2
# GRK4 = conditions: concentration: 1 μM, replicates: in singlicate; n = 1
# GRK7 = conditions: concentration: 1 μM, replicates: in singlicate; n = 1
# GSK3A = conditions: concentration: 1 μM, replicates: in singlicate; n = 1
# GSK3B = conditions: n = 1
# HASPIN = test system: T4, HASPIN; conditions: concentration: 1 μM, replicates: in singlicate; n = 1
# T4 construct: gene GSG2
# HCK = conditions: concentration: 1 μM, replicates: in singlicate; n = 1
# HIPK1 = conditions: concentration: 1 μM, replicates: in singlicate; n = 1
# HIPK2 = conditions: concentration: 1 μM, replicates: in singlicate; n = 1
# HIPK3 = conditions: concentration: 1 μM, replicates: in singlicate; n = 1
# HIPK4 = conditions: concentration: 1 μM, replicates: in singlicate; n = 1
# [1] = concentration: 1 μM, replicates: in singlicate
# 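Also: KINOMEscan kinase panel screen.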
smiles,measurement,setting,value
Cc1nnc(-c2ccc3ncc(-c4ccc(S(C)=O)cc4)n3c2)o1 (centres unmarked),%Inh,FLT3-autoinhibited,20%
same,%Inh,FLT3,4%
same,%Inh,FLT4,6%
same,%Inh,FRK,29%
same,%Inh,FYN,10%
same,%Inh,GAK,9%
same,%Inh,"GCN2(Kin.Dom.2,S808G)",0%
same,%Inh,GRK1,9%
same,%Inh,GRK2,43%
same,%Inh,GRK3,0%
same,%Inh,GRK4,0%
same,%Inh,GRK7,16%
same,%Inh,GSK3A,1%
same,%Inh,GSK3B; [1],1%
same,%Inh,HASPIN,30%
same,%Inh,HCK,0%
same,%Inh,HIPK1,21%
same,%Inh,HIPK2,40%
same,%Inh,HIPK3,16%
same,%Inh,HIPK4,5%
O=C(Nc1n[nH]c2cc(-c3cccc(F)c3)ccc12)C1CC1 [SB-735464],%Inh,FLT3-autoinhibited,0%
same,%Inh,FLT3,21%
same,%Inh,FLT4,0%
same,%Inh,FRK,6%
same,%Inh,FYN,0%
same,%Inh,GAK,9%
same,%Inh,"GCN2(Kin.Dom.2,S808G)",0%
same,%Inh,GRK1,14%
same,%Inh,GRK2,0%
same,%Inh,GRK3,12%
same,%Inh,GRK4,38%
same,%Inh,GRK7,6%
same,%Inh,GSK3A,43%
same,%Inh,GSK3B; 1 µM,22%
same,%Inh,HASPIN,30%
same,%Inh,HCK,0%
same,%Inh,HIPK1,7%
same,%Inh,HIPK2,22%
same,%Inh,HIPK3,31%
same,%Inh,HIPK4,9%
Cc1cn2c(=O)cc(N3CCOCC3)nc2n1Cc1cccc(Cl)c1Cl [GSK2334006],%Inh,FLT3-autoinhibited,10%
same,%Inh,FLT3,13%
same,%Inh,FLT4,39%
same,%Inh,FRK,28%
same,%Inh,FYN,23%
same,%Inh,GAK,35%
same,%Inh,"GCN2(Kin.Dom.2,S808G)",12%
same,%Inh,GRK1,2%
same,%Inh,GRK2,3%
same,%Inh,GRK3,0%
same,%Inh,GRK4,0%
same,%Inh,GRK7,0%
same,%Inh,GSK3A,11%
same,%Inh,GSK3B; [1],13%
same,%Inh,HASPIN,11%
same,%Inh,HCK,16%
same,%Inh,HIPK1,0%
same,%Inh,HIPK2,0%
same,%Inh,HIPK3,18%
same,%Inh,HIPK4,6%
CCc1nc(-c2cccc(C)c2)c(-c2ccnc(NCc3ccccc3)c2)s1,%Inh,FLT3-autoinhibited,18%
same,%Inh,FLT3,0%
same,%Inh,FLT4,0%
same,%Inh,FRK,0%
same,%Inh,FYN,0%
same,%Inh,GAK,11%
same,%Inh,"GCN2(Kin.Dom.2,S808G)",11%
same,%Inh,GRK1,9%
same,%Inh,GRK2,0%
same,%Inh,GRK3,6%
same,%Inh,GRK4,9%
same,%Inh,GRK7,0%
same,%Inh,GSK3A,12%
same,%Inh,GSK3B; [1],0%
same,%Inh,HASPIN,41%
same,%Inh,HCK,5%
same,%Inh,HIPK1,21%
same,%Inh,HIPK2,0%
same,%Inh,HIPK3,0%
same,%Inh,HIPK4,7%
O=c1cc(N2CCOCC2)nc2n(Cc3cccc(C(F)(F)F)c3)ccn12 [GSK2297543],%Inh,FLT3-autoinhibited,12%
same,%Inh,FLT3,0%
same,%Inh,FLT4,0%
same,%Inh,FRK,0%
same,%Inh,FYN,42%
same,%Inh,GAK,0%
same,%Inh,"GCN2(Kin.Dom.2,S808G)",0%
same,%Inh,GRK1,0%
same,%Inh,GRK2,0%
same,%Inh,GRK3,0%
same,%Inh,GRK4,0%
same,%Inh,GRK7,0%
same,%Inh,GSK3A,6%
same,%Inh,GSK3B; [1],3%
same,%Inh,HASPIN,0%
same,%Inh,HCK,0%
same,%Inh,HIPK1,18%
same,%Inh,HIPK2,0%
same,%Inh,HIPK3,7%
same,%Inh,HIPK4,1%
CN(C(=O)c1ccc(-c2cc(-c3c[nH]nc3-c3ccccn3)ccn2)cc1)C1CCOCC1 [GW810083],%Inh,FLT3-autoinhibited,0%
same,%Inh,FLT3,8%
same,%Inh,FLT4,0%
same,%Inh,FRK,6%
same,%Inh,FYN,1%
same,%Inh,GAK,9%
same,%Inh,"GCN2(Kin.Dom.2,S808G)",2%
same,%Inh,GRK1,10%
same,%Inh,GRK2,18%
same,%Inh,GRK3,18%
same,%Inh,GRK4,4%
same,%Inh,GRK7,0%
same,%Inh,GSK3A,0%
same,%Inh,GSK3B; [1],4%
same,%Inh,HASPIN,0%
same,%Inh,HCK,0%
same,%Inh,HIPK1,22%
same,%Inh,HIPK2,25%
same,%Inh,HIPK3,0%
same,%Inh,HIPK4,0%
Cl.Nc1ncnc2occ(-c3ccc(NC(=O)Nc4cc(C(F)(F)F)ccc4F)cc3)c12 [SB-707548],%Inh,FLT3-autoinhibited,83%
same,%Inh,FLT3,99.4%
same,%Inh,FLT4,100%
same,%Inh,FRK,95.7%
same,%Inh,FYN,22%
same,%Inh,GAK,0%
same,%Inh,"GCN2(Kin.Dom.2,S808G)",8%
same,%Inh,GRK1,12%
same,%Inh,GRK2,0%
same,%Inh,GRK3,36%
same,%Inh,GRK4,0%
same,%Inh,GRK7,0%
same,%Inh,GSK3A,68%
same,%Inh,GSK3B; [1],8%
same,%Inh,HASPIN,0%
same,%Inh,HCK,71%
same,%Inh,HIPK1,63%
same,%Inh,HIPK2,50%
same,%Inh,HIPK3,77%
same,%Inh,HIPK4,99.2%
O=C1NC(=O)C(N2CCc3ccccc32)=C1c1cccc(Cl)c1 [SB-408010],%Inh,FLT3-autoinhibited,21%
same,%Inh,FLT3,0%
same,%Inh,FLT4,2%
same,%Inh,FRK,0%
same,%Inh,FYN,0%
same,%Inh,GAK,10%
same,%Inh,"GCN2(Kin.Dom.2,S808G)",17%
same,%Inh,GRK1,53%
same,%Inh,GRK2,0%
same,%Inh,GRK3,0%
same,%Inh,GRK4,29%
same,%Inh,GRK7,5%
same,%Inh,GSK3A,2%
same,%Inh,GSK3B; 1 µM,27%
same,%Inh,HASPIN,0%
same,%Inh,HCK,25%
same,%Inh,HIPK1,27%
same,%Inh,HIPK2,13%
same,%Inh,HIPK3,7%
same,%Inh,HIPK4,0%
c1ccc(-c2cc(-c3c[nH]nc3-c3ccccn3)ccn2)cc1 [GW576604],%Inh,FLT3-autoinhibited,0%
same,%Inh,FLT3,0%
same,%Inh,FLT4,0%
same,%Inh,FRK,0%
same,%Inh,FYN,20%
same,%Inh,GAK,78%
same,%Inh,"GCN2(Kin.Dom.2,S808G)",1%
same,%Inh,GRK1,0%
same,%Inh,GRK2,0%
same,%Inh,GRK3,17%
same,%Inh,GRK4,0%
same,%Inh,GRK7,0%
same,%Inh,GSK3A,11%
same,%Inh,GSK3B; [1],0%
same,%Inh,HASPIN,16%
same,%Inh,HCK,0%
same,%Inh,HIPK1,0%
same,%Inh,HIPK2,0%
same,%Inh,HIPK3,15%
same,%Inh,HIPK4,6%
NCC(NC(=O)c1cc(-c2cn[nH]c2)c(-c2ccnc3[nH]ccc23)s1)c1ccccc1.O=C(O)C(F)(F)F.O=C(O)C(F)(F)F (centres unmarked) [GSK1325775],%Inh,FLT3-autoinhibited,21%
same,%Inh,FLT3,69%
same,%Inh,FLT4,14%
same,%Inh,FRK,0%
same,%Inh,FYN,25%
same,%Inh,GAK,91.9%
same,%Inh,"GCN2(Kin.Dom.2,S808G)",99.1%
same,%Inh,GRK1,35%
same,%Inh,GRK2,70%
same,%Inh,GRK3,76%
same,%Inh,GRK4,64%
same,%Inh,GRK7,51%
same,%Inh,GSK3A,38%
same,%Inh,GSK3B; [1],48%
same,%Inh,HASPIN,84%
same,%Inh,HCK,0%
same,%Inh,HIPK1,88%
same,%Inh,HIPK2,96.7%
same,%Inh,HIPK3,98.4%
same,%Inh,HIPK4,94.8%
